Structures are written as SMILES. The whole screen tested about 220,000 compounds, of which about 910 (0.41%) were called active. The sample as a whole holds a higher share of actives than the screen did. Measured potencies and affinities stand elsewhere. Values without a mark were called inactive.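 How the source made its calls: active means primary inhibition above the hit cutoff, then over 50% inhibition at one or more dose response concentrations (cut at about 23% in these data, passing the limit was not always enough); inconclusive means conflicting primary data, or primary hits not chosen for dose response; inactive means low primary inhibition, or under 50% at every dose.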

The term inhibition denotes the drop in the measured response relative to a control, in per cent.

The target in this assay is Aminopeptidase N (Plasmodium falciparum (isolate 3D7)) (UniProt O96935). Description: P. falciparum M1AAP inhibitors, biochemical, fluorogenic H-Leu-NHMec substrate, 1536-well (AID 1445).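 Further: plate controls were DMSO full reaction for no effect and no enzyme background for full effect.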 Conditions: recombinant M1AAP, H-Leu-NHMec fluorogenic kinetic assay; at 30 µM, stronger effect = higher value unless noted.
Chain of Aminopeptidase N (Plasmodium falciparum (isolate 3D7)) (O96935 whole entry, looked up): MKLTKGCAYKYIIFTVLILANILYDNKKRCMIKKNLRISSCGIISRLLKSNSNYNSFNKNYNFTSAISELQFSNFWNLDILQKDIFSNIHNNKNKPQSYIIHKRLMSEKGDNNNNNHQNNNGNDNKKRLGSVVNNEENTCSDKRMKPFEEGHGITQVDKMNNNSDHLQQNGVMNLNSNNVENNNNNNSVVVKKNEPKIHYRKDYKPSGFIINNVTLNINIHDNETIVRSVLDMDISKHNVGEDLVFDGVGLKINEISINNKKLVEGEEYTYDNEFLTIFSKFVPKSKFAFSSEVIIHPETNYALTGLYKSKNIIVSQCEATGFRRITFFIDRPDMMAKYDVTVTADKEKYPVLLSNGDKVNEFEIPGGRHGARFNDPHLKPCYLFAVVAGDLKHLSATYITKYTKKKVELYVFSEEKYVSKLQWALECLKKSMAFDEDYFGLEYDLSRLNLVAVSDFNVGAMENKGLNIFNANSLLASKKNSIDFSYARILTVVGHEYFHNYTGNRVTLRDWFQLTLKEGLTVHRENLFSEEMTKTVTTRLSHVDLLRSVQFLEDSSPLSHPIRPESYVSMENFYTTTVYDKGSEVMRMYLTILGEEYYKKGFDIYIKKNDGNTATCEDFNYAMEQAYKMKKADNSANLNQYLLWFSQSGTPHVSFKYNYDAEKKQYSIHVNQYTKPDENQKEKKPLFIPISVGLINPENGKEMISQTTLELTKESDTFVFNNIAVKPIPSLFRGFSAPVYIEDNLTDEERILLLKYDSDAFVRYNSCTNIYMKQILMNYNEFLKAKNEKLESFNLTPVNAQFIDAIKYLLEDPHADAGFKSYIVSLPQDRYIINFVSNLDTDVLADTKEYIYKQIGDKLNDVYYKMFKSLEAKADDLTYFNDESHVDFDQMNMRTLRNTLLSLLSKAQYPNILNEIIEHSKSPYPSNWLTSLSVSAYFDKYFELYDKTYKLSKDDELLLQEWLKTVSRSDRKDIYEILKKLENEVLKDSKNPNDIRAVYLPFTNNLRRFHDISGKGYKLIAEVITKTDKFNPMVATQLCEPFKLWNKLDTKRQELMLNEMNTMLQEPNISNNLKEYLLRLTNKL
As to `O=C1OC(/C(=C\Nc2ccc(F)cc2F)[N+](=O)[O-])c2ccccc21` (stereo not given), the inhibition is 8.86%.

`N=C1/C(=C\c2ccc(-c3cccc(Cl)c3)o2)C(=O)N=C2SC=C(c3ccccc3)N12`: the inhibition is 15.9%.

Take `CCc1nnc(NC(=O)CN2CCN(C(=O)c3ccccc3)CC2)s1`: the inhibition is 5.2%.

`CCC(C)[C@H](NC(=O)Nc1ccc(C(C)=O)cc1)C(=O)OC` (stereo not given in full): the inhibition was -5.32%.

On to `Cc1ccc(S(=O)(=O)Nc2ccccc2-c2ccccc2NS(=O)(=O)c2ccc(C)cc2)cc1`, for which the inhibition was 17.1%.

As for `Cc1nc(SCC(=O)Nc2ccccc2)c2oc3ccccc3c2n1`, the inhibition is -7.15%.

For the molecule `CC(c1ccccc1)C1CC(=O)N(C2CCCCC2)C1=O` (stereo not given), the inhibition was -0.34%.

As to `CCN1C(=O)/C(=c2\sc3nc(=O)c(Cc4ccccc4)nn3c2=O)c2ccccc21`, the inhibition was 7.93%.

Turning to `O=C1c2oc3ccccc3c(=O)c2C(c2cccc(O)c2)N1CCCN1CCOCC1` (stereo not given), the inhibition was 26.8% (active).

Take `Cc1cccc(Nc2nc(N)nc(CN3CCN(C)CC3)n2)c1`: the inhibition is 9.59%.

Regarding `Cc1cc(NC(=O)CSCC(=O)N(c2ccc(F)cc2)C(C(=O)NC2CCCCC2)c2ccc(O)c(O)c2)no1` (stereo not given), the inhibition is 8.19%.

Turning to `COc1cc(/C=C(\C#N)c2nc3ccccc3[nH]2)ccc1OC(=O)c1ccco1`, the inhibition is 7.39%.

Turning to `CCOCCCNCc1cccc(OCc2ccc(F)cc2)c1`, the inhibition is -0.98%.

Turning to `Cc1ccc(SCCC(=O)Nc2ccccc2C(=O)N2CCOCC2)cc1`, the inhibition was -3.27%.

For `CC(=O)Nc1ccccc1-c1nc2ccc(C(=O)N3CCN(c4cc(C)ccc4C)CC3)cc2[nH]c1=O`, the inhibition is 4.66%.

As for `O=c1c2c(nc3nc(NCc4cccc(Cl)c4)[nH]n13)CCC2`, the inhibition was 9.8%.

Regarding `O=C(O)c1ccc(-c2ccc(/C=C3\NC(=O)N(Cc4ccc(Cl)cc4)C3=O)o2)cc1`, the inhibition is 6.4%.

`CS(=O)(=O)c1ccc2nnn(OCC(=O)Nc3ccc(Br)cc3Br)c2c1`: the inhibition was 1.15%.

For `COc1ccc(/C=C2/SC(=O)N(CCC(=O)Nc3ccccc3)C2=O)cc1OC`, the inhibition is -3.04%.

Take `Cc1ccc(-c2cn3cccnc3n2)cc1NC(=O)c1c(-c2ccccc2Cl)noc1C`: the inhibition was 9.6%.

`Cc1ccc2c(c1)NCCO2`: the inhibition is 9.62%.

On to `CC(C)C[C@H](NC(=O)c1nc[nH]c1C(=O)N[C@@H](CC(C)C)C(=O)OC(C)(C)C)C(=O)OC(C)(C)C`, for which the inhibition is -5.44%.

Regarding `Cc1ccc(C2C(=O)N(C3CCC(C)CC3)CC(=O)N2C2CC2)cc1` (stereo not given), the inhibition was 6.72%.

As for `Cc1cc(NS(=O)(=O)c2ccc(Nc3nc(-c4sc(N)nc4C)cs3)cc2)no1`, the inhibition is 17.9%.

Take `O=C(NC1CCCCCCC1)c1ccc2c(c1)N(Cc1ccc(F)cc1)C(=O)CS2=O` (stereo not given): the inhibition is 23.5% (active).

Take `C=C1CCN([C@@H](C)C(=O)NCc2ccc(OC)cc2)S(=O)(=O)c2ccccc21`: the inhibition was 6.29%.

With `COc1ccc(-c2cn(-c3cccc(C)c3)c(=O)[nH]2)cc1OC`, the inhibition was 0.73%.

As to `C/C(CC(=O)N1CCCC1)=N\NC(=O)c1cc2ccccc2cc1O`, the inhibition was 10.8%.

`O=c1c(=Nc2ccccc2O)c(=O)c2ccccc12`: the inhibition was -8.18%.

`COc1ccc2c(c1)C=C(CN1CCN(C(C)C)C(CCO)C1)CO2` (stereo not given): the inhibition is -13.9%.

Take `COc1ccc(/C=C/C(=O)Nc2sc(Cc3ccccc3)c(C)c2C(N)=O)cc1`: the inhibition was 10.2%.

Turning to `CC(C)Cn1c(-c2ccncc2)n[nH]c1=S`, the inhibition was -1.73%.

In the case of `CC(=O)c1cccc(NC(=O)C2CC(=O)N(c3cccc(C)c3C)C2)c1` (stereo not given), the inhibition is -2.91%.

For the molecule `Cc1ccc(CCNS(=O)(=O)c2cnc[nH]2)cc1`, the inhibition was 1.38%.

Consider `C/C(CC(=O)Nc1ccccc1)=N\NC(=O)COc1ccc(C)cc1Br`, for which the inhibition was 2.81%.

With `O=C(NCc1ccccc1F)C1CCN(C(=O)c2sccc2-n2cccc2)CC1`, the inhibition is 3.14%.

With `CC(C)OC(=O)CSc1ncnc2c1cnn2Cc1ccccc1`, the inhibition is 0.69%.

As to `O=c1[nH]c(Cc2ccccc2Cl)nc2ccccc12`, the inhibition was -2.4%.

With `CC(=O)c1cccc(NC(=O)c2cc(-n3cnnc3)ccc2Cl)c1`, the inhibition is 6.6%.

On to `COc1ccc(C2/C=C\CN(Cc3ccco3)CC(=O)N2Cc2ccc(F)cc2)cc1` (stereo not given), for which the inhibition is 4.94%.

`O=C1C(C=Nc2ccccc2O)=C(O)c2ccccc21`: the inhibition was 20.6%.

Turning to `Cc1cccc(N(CC(=O)NC2CCCC2)C(=O)CS(=O)CC(=O)Nc2ccc3c(c2)OCO3)c1C` (stereo not given), the inhibition is 6.68%.

Regarding `Cc1ccccc1CS(=O)(=O)c1cn(CC(=O)N2CCC(C)CC2)c2ccccc12`, the inhibition is 9.75%.

For `N#Cc1c(NC(=O)CSc2nnc(-c3ccccc3)o2)sc2c1CCCC2`, the inhibition is 21.3%.

With `Cc1ccnc(NC(=O)CCCOc2ccc(Cl)cc2C)c1`, the inhibition is -1.52%.

Take `C=CCN1C(=S)N[C@@H]2CS(=O)(=O)C[C@@H]21`: the inhibition was 5.08%.

With `Cc1ccc(-c2csc3ncn(CC(=O)N4CCOCC4)c(=O)c23)cc1C`, the inhibition is 16.1%.

Regarding `Cc1nn(-c2ccccc2)c(C)c1NC(=O)Cc1cccs1`, the inhibition was 4.27%.

With `CCCCCC(=O)N(O)C1CC(=O)N(c2ccccc2)C1=O` (stereo not given), the inhibition is 11.5%.

For the molecule `CCCCN(CC)C(=O)c1cc2cc3ccc(OC)cc3nc2o1`, the inhibition is 13.7%.

For the molecule `O=c1nc(/C=C/c2ccc(-c3ccc(F)cc3)o2)cc(C(F)(F)F)[nH]1`, the inhibition was 27.6% (active).

For the molecule `CS(=O)(=O)N1CCC(C(=O)Nc2cccc(Cl)c2)CC1`, the inhibition was -2.4%.

Turning to `Fc1cccc(/C=N/Nc2ncnc3nc[nH]c23)c1`, the inhibition was 17.8%.

For `Cc1cc(C(=O)NCc2cccs2)nn1C`, the inhibition is 3.72%.

Consider `COc1cc(OC)c2c(-c3ccccc3)cc(=O)oc2c1C(CC(=O)N1CCN(c2ccccc2)CC1)c1ccc2c(c1)OCO2` (stereo not given), for which the inhibition was 5.15%.

`C=CCn1c(=O)c2ccccc2n2c(SCC(=O)Nc3sc(C)c(CC)c3C(=O)OCC)nnc12`: the inhibition was 1.54%.

Turning to `CS(=O)(=O)N(CC(=O)Nc1ccccc1C(=O)N1CCOCC1)c1ccccc1`, the inhibition is -1.24%.

On to `CS(=O)(=O)N(CC(=O)Nc1ccccc1C(=O)N1CCCC1)c1ccc2c(c1)OCO2`, for which the inhibition was 4.85%.

For the molecule `CS(=O)(=O)N(CC(=O)Nc1ccccc1C(=O)N1CCOCC1)c1ccc2c(c1)OCO2`, the inhibition was 24.9% (active).

Take `Cc1cc(C(=O)CSc2nnc(C3COc4ccccc4O3)n2C)c(C)n1-c1ccc(F)cc1` (stereo not given): the inhibition was 7.16%.

With `CCCOc1cccc(NC(=O)OC2CCN(C)CC2)c1`, the inhibition is -1.59%.

As for `Cc1ccc(C(=O)Nc2ncc(Cc3ccc(F)cc3)s2)o1`, the inhibition is 3.37%.

With `O=[N+]([O-])c1ccc(N/N=C\c2cccnc2)nc1`, the inhibition is 6.43%.

Turning to `COc1ccc(C(=O)Nc2nc3nccc(-c4ccccc4)n3n2)cc1`, the inhibition is 0.22%.

For `CCOC(=O)c1c(NC(=O)CSc2ncnc3ccccc23)sc(C)c1C`, the inhibition was 1.43%.

For `COC(=O)c1c(NC(=O)CSc2ccccc2N)sc(C)c1C`, the inhibition is 2.47%.

For the molecule `O=c1[nH]c(/C(=N\O)c2ccccc2)no1`, the inhibition was 10.2%.

Regarding `Cc1nnc(SCc2ccc(Cl)cc2Cl)[nH]c1=O`, the inhibition was 4.54%.

In the case of `S=c1[nH]nc(-c2ccc(Br)cc2)n1Cc1ccco1`, the inhibition is 3.64%.

Regarding `Cn1cccc1Cc1nnc(SCC(=O)NC2CCCCC2)n1-c1ccc(F)cc1`, the inhibition is 6.82%.

As for `COc1ccc2ccccc2c1C1CC(=O)N2CN(C)CSC2=C1C#N` (stereo not given), the inhibition is 16%.

For the molecule `COc1ccc2ccccc2c1C1CC(=O)N2CN(C3CCCCC3)CSC2=C1C#N` (stereo not given), the inhibition is 28% (active).

Consider `CCOc1ccccc1N1CSC2=C(C#N)C(c3c(OC)ccc4ccccc34)CC(=O)N2C1` (stereo not given), for which the inhibition is 18.2%.

In the case of `CCOc1ccccc1NC(=O)c1ccc(S(=O)(=O)N(C)C)cc1`, the inhibition is -1.64%.

With `COCc1nnc(NS(=O)(=O)c2ccc([N+](=O)[O-])cc2)s1`, the inhibition is 2.64%.

For `CC(C)Cc1nnc(NC(=O)CSc2nc(O)c(-c3ccccc3)c(=O)[nH]2)s1`, the inhibition is 4.36%.

With `CC(C)NC(=O)c1sc2nc(-c3cccs3)cc(-c3cccs3)c2c1N`, the inhibition was 24.2% (active).

On to `Cc1cc(NC(=O)Cn2c(=O)n(Cc3ccccc3)c(=O)c3ccccc32)no1`, for which the inhibition is 23.7% (active).

For `O=S(=O)(c1ccc(F)cc1)N1CCN=C1SCc1cccnc1`, the inhibition is 0.03%.

In the case of `O=C(NCc1ccccn1)C1C2C=CC(C2)C1C(=O)Nc1ccc(F)cc1` (stereo not given), the inhibition is 18.1%.

As to `O=S(=O)(Nc1ccc(O)c(Sc2nc3ccccc3s2)c1)c1ccc(Cl)cc1`, the inhibition is 0.11%.

For `Cc1cccc(OCC(=O)N2CCN(C(=O)CCC3CCCC3)CC2)c1`, the inhibition was 22.4%.

Regarding `CCOC(=O)CC1C(=O)NCCN1S(=O)(=O)c1ccc(C)cc1` (stereo not given), the inhibition is -1.42%.

In the case of `COc1ccc(-c2cn3cccnc3n2)cc1NC(=O)c1ccc(Br)o1`, the inhibition is 11.3%.

Turning to `COc1ccc(NC(=O)C2CCCN(S(=O)(=O)c3ccc4c(c3)oc(=O)n4C)C2)cc1OC` (stereo not given), the inhibition is 3.43%.

For `c1ccc(Oc2cccc(NC3=NCCC3)c2)cc1`, the inhibition was 29.3% (active).

On to `O=C(CSc1nc(O)c(Cc2ccccc2)c(=O)[nH]1)N1CCOCC1`, for which the inhibition is 0.8%.

Turning to `N#C/C(=N\Nc1ccccc1)C(=N)N1CCCCC1`, the inhibition is -1.69%.

Regarding `CC(C)CNC(=O)C(=O)NN=C1CCCCCC1`, the inhibition was 2.51%.

With `C=CCN(C#N)c1nc(OC)nc(N2CCCC2)n1`, the inhibition was -0.65%.

These data come from PubChem BioAssay AID1445 (SRMLSC, 2008).
